This note sets out measurements from article PMC4336329 (PLoS ONE, 2015).

SMILES strings stand for the structures. About 14,000 (4.5%) of roughly 310,000 compounds showed an effect of 50% or more. The effect is printed as a negative number. The full list was thinned out, with strong results kept by preference.
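Note: peak tail current of the secondary pulse compared with the same well before compound.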

This assay deals with human ether-à-go-go-related gene (hERG) potassium channel (human, UniProt Q12809). The assay is described as follows: primary screen, population patch clamp on CHO cells stably expressing hERG; higher = less effect of the substance.
Sequence of human ether-à-go-go-related gene (hERG) potassium channel (Q12809 whole entry, looked up): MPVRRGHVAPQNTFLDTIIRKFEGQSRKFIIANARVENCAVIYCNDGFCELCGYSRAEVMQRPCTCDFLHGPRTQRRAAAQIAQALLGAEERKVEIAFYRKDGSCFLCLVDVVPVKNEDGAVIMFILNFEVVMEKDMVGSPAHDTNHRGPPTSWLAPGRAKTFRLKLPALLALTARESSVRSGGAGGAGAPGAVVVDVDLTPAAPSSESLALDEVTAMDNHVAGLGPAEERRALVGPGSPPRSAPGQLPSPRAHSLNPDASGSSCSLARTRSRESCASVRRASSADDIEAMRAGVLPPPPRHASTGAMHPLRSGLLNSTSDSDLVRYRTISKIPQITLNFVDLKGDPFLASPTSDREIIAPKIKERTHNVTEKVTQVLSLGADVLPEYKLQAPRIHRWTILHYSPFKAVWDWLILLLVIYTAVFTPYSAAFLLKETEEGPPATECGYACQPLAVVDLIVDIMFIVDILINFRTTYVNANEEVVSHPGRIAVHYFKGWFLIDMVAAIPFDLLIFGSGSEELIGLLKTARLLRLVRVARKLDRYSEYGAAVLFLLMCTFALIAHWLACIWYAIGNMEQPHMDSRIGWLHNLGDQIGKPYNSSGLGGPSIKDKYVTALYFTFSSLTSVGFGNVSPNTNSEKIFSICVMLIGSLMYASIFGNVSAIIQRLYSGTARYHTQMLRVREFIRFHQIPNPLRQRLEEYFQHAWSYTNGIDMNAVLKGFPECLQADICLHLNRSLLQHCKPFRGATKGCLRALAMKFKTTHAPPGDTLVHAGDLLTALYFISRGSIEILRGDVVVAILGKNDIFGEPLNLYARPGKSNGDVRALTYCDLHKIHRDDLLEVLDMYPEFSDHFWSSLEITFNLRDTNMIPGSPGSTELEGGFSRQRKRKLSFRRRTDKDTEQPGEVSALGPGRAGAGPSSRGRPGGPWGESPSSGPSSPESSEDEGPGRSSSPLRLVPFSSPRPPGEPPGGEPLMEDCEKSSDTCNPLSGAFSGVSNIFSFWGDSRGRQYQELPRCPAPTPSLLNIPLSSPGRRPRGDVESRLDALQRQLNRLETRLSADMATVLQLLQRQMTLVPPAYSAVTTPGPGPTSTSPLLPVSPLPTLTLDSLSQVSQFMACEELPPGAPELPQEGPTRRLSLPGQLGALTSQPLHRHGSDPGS
As for `Cc1cc(C)n2nc(C(=O)N/N=C/c3ccccc3C)nc2n1`, the “hERG current change (%, negative = inhibition) at 10uM” value is 4.85%. The value for `CCOCC(=O)Nc1cc([N+](=O)[O-])ccc1C` was -2.36%; that for `Cc1ccc(C)c(NC(=O)COC(=O)Cc2ccsc2)c1` was 33.1%. Under `CCn1cc(CN2CCC(n3nccc3NC(=O)CCCc3ccccc3)CC2)c(C)n1` stands -28.4%. Under `Cc1ccc(CNC(=O)c2ccc(N3CCC4(CC3)CC(c3ccccc3)=NO4)c(NC(=O)c3ccco3)c2)cc1` stands 6.09%; under `C=CCNc1nnc(Cc2ccc(C(C)C)cc2)c(=O)[nH]1`, -0.924%. `CCOC(=O)N1CCN(C(=O)CCc2c(C)nc3nc(C)nn3c2C)CC1`: the “hERG current change (%, negative = inhibition) at 10uM” value is on record as -22%. The value for `O=C(Cn1ncc2c(=O)oc3ccccc3c21)N1CCC(N2CCCCC2)CC1` was -5%.

For `O=C(CCC(F)(F)F)N1CCC(CO)(CCc2ccccc2)CC1`, the “hERG current change (%, negative = inhibition) at 10uM” value is listed as -12%. Take `COc1ccc(CCN2CC(C(=O)N(C)Cc3ccccc3OC)CCC2=O)cc1` (centres unmarked): the “hERG current change (%, negative = inhibition) at 10uM” value was determined as -29.4%. For the molecule `CN(CCc1cnn(C)c1)Cc1cn(C)nc1-c1ccccc1F`, the “hERG current change (%, negative = inhibition) at 10uM” value is 9.85%. Under `CC(CN1CCCC1)OC(=O)C(c1ccccc1)c1ccccc1.Cl` (centres unmarked) stands -42.2%; under `C=CCN(c1ccc(C(=O)NCCCn2ccnc2)cc1)S(C)(=O)=O`, 12.3%; under `COc1ccc(OCCN2CCN(C3CC(=O)N(CCC(C)C)C3=O)CC2)cc1` (centres unmarked), -63.4%. For the molecule `O=C1NC(=O)C2(CCC(C(=O)O)C2)N1` (centres unmarked), the “hERG current change (%, negative = inhibition) at 10uM” value is 19.3%. Turning to `O=C(NCCO)/C(=C\c1ccco1)NC(=O)c1ccco1`, the “hERG current change (%, negative = inhibition) at 10uM” value was 1.44%. The value for `O=C(C1CCN(S(=O)(=O)c2cnc[nH]2)CC1)N1CCN(Cc2ccc3c(c2)OCO3)CC1` was 0.674%; that for `CCCCNC(=O)[C@H]1N2C(=O)c3c(ccc(OC)c3OC)C2SC1(C)C` (some centres unmarked) was 12.8%; that for `Fc1ccc(/C=N/c2c(-c3ccc(F)cc3)nc3n2CCS3)cc1` was -4.46%. Regarding `O=C(CCc1ccccc1Cl)Nc1ccc(S(=O)(=O)N2CCOCC2)cc1`, the “hERG current change (%, negative = inhibition) at 10uM” value amounted to -4.49%. As for `O=C(NCc1ccccc1)c1ccc(F)c(S(=O)(=O)N2CCOCC2)c1`, the “hERG current change (%, negative = inhibition) at 10uM” value is recorded as -17.4%. For the molecule `COCCCNC(=O)CSc1nc2c(sc3ccccc32)c(=O)n1CCCC(=O)NCC1CCCO1` (centres unmarked), the “hERG current change (%, negative = inhibition) at 10uM” value turned out to be -14.4%.

On to `COCC(C)NC(=O)CSc1ncnc2sc(-c3ccccc3)cc12` (centres unmarked), for which the “hERG current change (%, negative = inhibition) at 10uM” value is on record as -10.1%. Under `Cc1nc2ncnn2c(C)c1CCC(=O)N1CCN(c2ccccn2)CC1` stands -33.3%. `COCCn1nnnc1C(c1cccs1)N1CCCC(C)C1.Cl` (centres unmarked): the “hERG current change (%, negative = inhibition) at 10uM” value was determined as 17.9%. Under `Cc1ccc(-c2csc3nc4ccc(C(=O)NCCO)cc4c(=O)n23)cc1` stands 12.1%; under `N#CCc1ccccc1C(=O)OCC(=O)N(Cc1ccccc1)Cc1ccccc1`, -52.1%; under `CCCc1nnc(NC(=O)CC(C)c2ccccc2)s1` (centres unmarked), 2.66%. In the case of `O=S(=O)(N/N=C\c1ccc(-c2ccccc2Cl)o1)c1ccccc1`, the “hERG current change (%, negative = inhibition) at 10uM” value is 10.4%. On to `CN(C)c1ccc(N=C/C=C2\N(C)c3ccccc3C2(C)C)cc1`, for which the “hERG current change (%, negative = inhibition) at 10uM” value was -82.8%.

Take `Cc1ccc(N(C)S(=O)(=O)c2csc(C(N)=O)c2)cc1C`: the “hERG current change (%, negative = inhibition) at 10uM” value turned out to be -14.8%. Turning to `O=C1C=C(NCc2ccc(Cl)cc2)CCC1`, the “hERG current change (%, negative = inhibition) at 10uM” value is given as -25.2%. As for `O=C(COC(=O)[C@@H]1CCCN1S(=O)(=O)c1ccc(Cl)cc1)NC1CCS(=O)(=O)C1` (some centres unmarked), the “hERG current change (%, negative = inhibition) at 10uM” value is recorded as -14.7%. For `Cc1cc(C)c2nc(N3CCC(C(=O)N4CCN(C(=O)c5ccco5)CC4)CC3)sc2c1`, the “hERG current change (%, negative = inhibition) at 10uM” value is given as -77.1%. The value for `Cc1cc(C)cc(OCC(=O)NNC(=O)c2cc(C)[nH]n2)c1` was 13.9%.

`c1ccc(-c2ccc3nnnn3n2)cc1`: the “hERG current change (%, negative = inhibition) at 10uM” value amounted to 5.72%.

Turning to `COc1cccc(NC(=O)NCCCN2CCN(c3ccc(F)cc3)CC2)c1`, the “hERG current change (%, negative = inhibition) at 10uM” value was -73.2%.

For the molecule `O=C(NCc1ccccc1)C(c1ccco1)N(C(=O)c1cnccn1)c1ccc(F)cc1` (centres unmarked), the “hERG current change (%, negative = inhibition) at 10uM” value came out at 10.5%. On to `COc1ccccc1NC(=O)C1CCN(C(=O)C2CC(=O)N(c3ccc(C)cc3)C2)CC1` (centres unmarked), for which the “hERG current change (%, negative = inhibition) at 10uM” value is -9.15%.

Consider `COc1ccc(-c2nnc3sc(C4CCCCC4)nn23)cc1OC`, for which the “hERG current change (%, negative = inhibition) at 10uM” value is -51.1%.

Turning to `CC1CCN(C(=O)CSc2nc3ccccc3c(=O)n2Cc2ccc3c(c2)OCO3)CC1`, the “hERG current change (%, negative = inhibition) at 10uM” value was -13.6%. Under `Cl.O=C(NCCOC(=O)c1ccc(C(=O)OCCNC(=O)c2cccnc2)s1)c1cccnc1` stands 7.73%. Under `Cc1ccccc1NC(=O)CN(C)S(=O)(=O)c1cccs1` stands 2.52%; under `CCCCNc1cc(C)nc(NCc2ccccc2)n1`, -59%. Under `CCc1cc(C(=O)c2ccc(OC)cc2)c(N)s1` stands -12.7%; under `CCOC(=O)N1CCN(C(=O)COC(=O)C2CCN(S(=O)(=O)c3c(C)c(C)cc(C)c3C)CC2)CC1`, -51.9%; under `CCN(CC)CCN(C(=O)c1ccc([N+](=O)[O-])cc1)c1nc2c(OC)cccc2s1.Cl`, -73.2%. Take `CN(C)S(=O)(=O)c1ccc(Cl)c(NC(=O)CN2CCCCCC2)c1`: the “hERG current change (%, negative = inhibition) at 10uM” value is reported as -24.6%. In the case of `O=C(O)CSc1sc(=S)sc1SCC(=O)O`, the “hERG current change (%, negative = inhibition) at 10uM” value was determined as 13.7%. `Cc1cc(C)cc(OCC(=O)Nc2ccc(N3CCN(C(=O)c4ccco4)CC3)cc2)c1`: the “hERG current change (%, negative = inhibition) at 10uM” value was -45.8%. As to `Cc1nc2ccccc2c2oc(C(=O)N3CCN(C4CCCCC4)CC3)cc12`, the “hERG current change (%, negative = inhibition) at 10uM” value is -64.7%.

Turning to `COc1ccc([N+](=O)[O-])cc1N(CC(O)CN1CCOCC1)S(=O)(=O)c1ccccc1` (centres unmarked), the “hERG current change (%, negative = inhibition) at 10uM” value is on record as 20%. Under `Cc1cc(NC(=O)/C=C/c2ccccc2)c(C(C)C)cc1O` stands 10.7%; under `Cc1ccc2[nH]c(=O)c(CN(CCCN(C)C)C(=O)Nc3ccc(F)cc3)cc2c1`, -70.7%.

Regarding `COc1ccccc1Nc1nc(-c2sc(NC(=O)CC(C)C)nc2C)cs1`, the “hERG current change (%, negative = inhibition) at 10uM” value is recorded as 5.43%.

`Cn1cc(CCNCc2cn[nH]c2-c2ccc(-c3ccccc3)cc2)cn1`: the “hERG current change (%, negative = inhibition) at 10uM” value was -64.8%. As to `Cc1cc(Nc2cccc(C(F)(F)F)c2)n2nc(C)nc2n1`, the “hERG current change (%, negative = inhibition) at 10uM” value was -51.8%. For the molecule `CCCn1c(=O)c(C(=O)c2ccccc2)nc2ccccc21`, the “hERG current change (%, negative = inhibition) at 10uM” value is -27.4%. In the case of `Cc1ccc(C(C)C)c(OCC(=O)Nc2ccc3c(c2)nc(CN2CCCC2)n3C)c1`, the “hERG current change (%, negative = inhibition) at 10uM” value is -76.2%. Take `O=C(c1cc(-c2ccccc2Cl)nc2ccccc12)N1CCOCC1`: the “hERG current change (%, negative = inhibition) at 10uM” value is reported as -6.68%. Under `COC(=O)CCCC1=CC2=C(c3ccccc3)C(=O)C(C)(OC(=O)C3CCCC3)C(=O)C2=CN1Cc1ccc(OC)cc1` (centres unmarked) stands -4.26%; under `O=C(c1cc(=O)[nH]c2ccccc12)N1CCc2ccccc2C1`, 11%. The value for `COc1ccc(-c2[nH]ncc2/C=N/NC(=O)c2cccc([N+](=O)[O-])c2)cc1OC` was -62.1%; that for `Cc1nnc(SCC(=O)Nc2cc(S(C)(=O)=O)ccc2Cl)n1Cc1ccccc1` was 6.22%; that for `COc1cc2cc(C(=O)N3CCN(c4ccccc4OC)CC3)[nH]c2cc1OC` was 24.5%. Under `CCN(CC)CCn1c2c(c(SCC(=O)Nc3ccccc3Cl)nc1=O)CCCC2` stands -55.6%; under `O=C(NCCCn1ccnc1)/C(=C/c1cccnc1)NC(=O)c1ccco1`, 4.25%; under `CCCn1cc(C(=O)OCC)c(=O)c2cc(F)c(F)cc21`, 2.11%. For the molecule `O=C(CCCn1c(=O)c2ccccc2n(Cc2ccccc2)c1=O)NCc1ccco1`, the “hERG current change (%, negative = inhibition) at 10uM” value is recorded as -7.47%.

Regarding `O=C(COc1ccc(Cl)cc1)N1CCCCC1`, the “hERG current change (%, negative = inhibition) at 10uM” value amounted to -5.82%. For `CCOCCCNC(=O)c1ccc(CS(=O)(=O)c2cccc(C(F)(F)F)c2)o1`, the “hERG current change (%, negative = inhibition) at 10uM” value was 6.78%.

`Cc1cccc(NC(=O)CSc2nncn2-c2ccccn2)c1`: the “hERG current change (%, negative = inhibition) at 10uM” value is reported as -1.31%.

Turning to `Nc1c(Cl)cc(C(=O)c2c3ccc([N+](=O)[O-])cc3[n+]([O-])n2CCC[NH3+])cc1Cl.O=C([O-])C(F)(F)F`, the “hERG current change (%, negative = inhibition) at 10uM” value is -43.5%. Consider `Cc1ccn2c(NCc3ccc4c(c3)OCO4)c(-c3ccc(O)cc3)nc2c1`, for which the “hERG current change (%, negative = inhibition) at 10uM” value is listed as -11.6%. The value for `COC(=O)C1=C(c2ccc(F)cc2OCc2ccccc2)C[C@@H]2CC[C@H]1N2C(=O)NCc1ccc(OC)c(OC)c1` was -2.13%. The value for `Cn1c(CCN2CCCCC2)nc2cc(NC(=O)NC3CCCCC3)ccc21` was 0.766%; that for `O=C(CN1C(=O)NC2(CCc3ccccc32)C1=O)NCCc1ccccc1` (centres unmarked) was -6.43%. Under `CC(C)NC(=O)CSc1nnc(-c2ccc(C(C)(C)C)cc2)n1C` stands -7.38%; under `O=C(c1ccc2c(c1)OCO2)C1CCCN(Cc2ccc(F)c(F)c2)C1` (centres unmarked), -65.4%. With `CCn1c(SCC(=O)NC(C)(C)C)nnc1-c1ccoc1C`, the “hERG current change (%, negative = inhibition) at 10uM” value was determined as -18.5%.

As for `N#Cc1cc(Sc2ccccn2)c([N+](=O)[O-])cc1C#N`, the “hERG current change (%, negative = inhibition) at 10uM” value was -18.9%. Turning to `NC(=O)CC1Nc2cccc3cccc(c23)NC1=O` (centres unmarked), the “hERG current change (%, negative = inhibition) at 10uM” value is given as 8.93%. Under `Cc1ccc(C(=O)Nc2ncccc2O)cc1S(=O)(=O)N1CCCCC1` stands -14.3%; under `COC(=O)[C@H](CCSC)NC(=O)Nc1ccc(C)cc1`, 11.6%. `CCC(=O)Nc1cc(-c2nnc(OC)c3ccccc23)ccc1N1CCOCC1`: the “hERG current change (%, negative = inhibition) at 10uM” value is recorded as -5.46%. `C1CCC(OCCN2CCN(CCOC3CCCCC3)CC2)CC1`: the “hERG current change (%, negative = inhibition) at 10uM” value is on record as -37.1%.
